Assay results as given in PubChem BioAssay (NCI).
This is part of a sample that, as a whole, favours compounds with a hit. Of some 83,000 tested, about 20% had one in any assay.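 For each line, cells grew in 96-well plates with the test compound present at a single concentration for 48 hours.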 Activity calls are given as the source filed them. The calls were made as follows: active = growth percent below 10; inactive = the rest.

What was measured:
Assay in all cases: NCI-60 one-dose screen, 48 h (100 = growth as untreated, 0 = no growth, -100 = all killed)
Conditions in all cases: 10 µM unless noted
T-47D breast = test system: T-47D breast
BT-549 breast = test system: BT-549 breast
MDA-MB-435 melanoma = test system: MDA-MB-435 melanoma
SW-620 colon = test system: SW-620 colon
MCF7 breast = test system: MCF7 breast
HCT-116 colon = test system: HCT-116 colon
HCC-2998 colon = test system: HCC-2998 colon
KM12 colon = test system: KM12 colon

Measured: growth

C=C1CC[C@@H]2C(C)(C)[C@H](O)CC[C@@]2(C)[C@@H]1COc1ccc2ccc(=O)oc2c1
active: T-47D breast 7.88% | BT-549 breast 5.68%
inactive: MDA-MB-435 melanoma 64.4% | SW-620 colon 89.5% | MCF7 breast 53.9% | HCT-116 colon 64.1% | HCC-2998 colon 95.4% | KM12 colon 28.2%

Brc1ccc(Nc2nc(Nc3cnc4ccccc4c3)c3[nH]cnc3n2)cc1
inactive: T-47D breast 52.8% | BT-549 breast 48.6% | MDA-MB-435 melanoma 96.3% | SW-620 colon 91.9% | MCF7 breast 58% | HCT-116 colon 55% | HCC-2998 colon 103% | KM12 colon 88.8%

CCOC(=O)C/C(=N\Nc1cc(=O)[nH]c2ccc(OC)cc12)C(=O)OCC
inactive: T-47D breast 101% | BT-549 breast 110% | MDA-MB-435 melanoma 99% | SW-620 colon 90.3% | MCF7 breast 87.9% | HCT-116 colon 101% | HCC-2998 colon 101% | KM12 colon 99.2%

O=C(Nc1cc(Cl)ccc1O)c1ccccc1Nc1ccnc(C(F)(F)F)c1
inactive: BT-549 breast 33.2% | MDA-MB-435 melanoma 29.1% | SW-620 colon 15%
active: T-47D breast 0.662% | MCF7 breast 8.95% | HCT-116 colon 2.14% | HCC-2998 colon 3.95% | KM12 colon 7.26%

O=C(Oc1ccc2c(c1)sc1nc(-c3ccccc3)[nH]c(=O)c12)C(F)(F)F
inactive: T-47D breast 32.3% | BT-549 breast 44.3% | SW-620 colon 18.4% | MCF7 breast 17.1% | HCT-116 colon 19.8% | HCC-2998 colon 31.2% | KM12 colon 11.2%
active: MDA-MB-435 melanoma -55.4%

COCCn1cc(-c2csc(-c3c[nH]c4ccccc34)n2)c2cccnc21
inactive: BT-549 breast 21.8% | SW-620 colon 30.7% | HCT-116 colon 16.6% | HCC-2998 colon 42.1% | KM12 colon 15.6%
active: T-47D breast 3.06% | MDA-MB-435 melanoma 2.9% | MCF7 breast 9.88%

COc1ccc(C(=O)C/C(=C\c2ccc(O)c(OC)c2)C(=O)NN)cc1
inactive: T-47D breast 66.9% | BT-549 breast 63.7% | SW-620 colon 84.1% | MCF7 breast 47.9% | HCT-116 colon 72.2% | HCC-2998 colon 104% | KM12 colon 73.2%
active: MDA-MB-435 melanoma 9.68%

Cc1cccc(-c2nc(C(C)C)sc2-c2ccnc(NCCCNS(=O)(=O)c3ccc(Cl)cc3)c2)c1
inactive: T-47D breast 52.5% | BT-549 breast 74.8% | MDA-MB-435 melanoma 80% | SW-620 colon 56.6% | MCF7 breast 53.8% | HCT-116 colon 54.4% | HCC-2998 colon 75.2% | KM12 colon 58.1%

O=c1cc(-c2ccccc2)nc(SCc2nc3cc(Cl)c(Cl)cc3[nH]2)[nH]1
inactive: T-47D breast 79% | BT-549 breast 108% | MDA-MB-435 melanoma 105% | SW-620 colon 104% | MCF7 breast 92.5% | HCT-116 colon 97.3% | HCC-2998 colon 102% | KM12 colon 96%

CCN1CCN(CCNc2nccc(-c3c(-c4ccc(F)c(O)c4)nc4occn34)n2)S1(=O)=O
inactive: BT-549 breast 21.2% | MDA-MB-435 melanoma 10.1% | SW-620 colon 44.1% | MCF7 breast 17.7% | HCT-116 colon 16.3% | HCC-2998 colon 57.3% | KM12 colon 13.7%
active: T-47D breast -1.77%

Cc1ccc(-c2nc(SCC(=O)N3CCN(c4cc5c(cc4F)c(=O)c(C(=O)O)cn5C4CC4)CC3)nc(Cl)c2C#N)cc1
inactive: T-47D breast 91.1% | BT-549 breast 103% | MDA-MB-435 melanoma 106% | SW-620 colon 103% | MCF7 breast 94.9% | HCT-116 colon 101% | HCC-2998 colon 98.8% | KM12 colon 102%

COc1ccc(-c2nc(SCC(=O)Nc3nc4ccc(C)cc4s3)[nH]c(=O)c2C#N)cc1OC
inactive: T-47D breast 94.8% | BT-549 breast 97.8% | MDA-MB-435 melanoma 101% | SW-620 colon 96.2% | MCF7 breast 95.6% | HCT-116 colon 94.8% | HCC-2998 colon 105% | KM12 colon 102%

Cc1cc(Cl)nc(N2CCN(CCNc3ccnc4cc(Cl)ccc34)CC2)n1
inactive: T-47D breast 19.5% | BT-549 breast 47% | MDA-MB-435 melanoma 50.2% | SW-620 colon 45.3% | MCF7 breast 26.8% | HCT-116 colon 25.3% | KM12 colon 55.7%
active: HCC-2998 colon -3.07%

COc1cc(-c2cc(-c3ccc(Nc4nc(Nc5ccc(Cl)cc5)nc(Nc5ccc(Cl)cc5)n4)cc3)no2)cc(OC)c1OC
inactive: T-47D breast 45.9% | BT-549 breast 88.6% | MDA-MB-435 melanoma 71.5% | SW-620 colon 89.1% | MCF7 breast 49.4% | HCT-116 colon 66.2% | HCC-2998 colon 61.3% | KM12 colon 83.8%

O=C(O)c1cn(C2CC2)c2cc(N3CCN(C(=O)N/N=C/c4cccc5ccccc45)CC3)c(F)cc2c1=O
inactive: T-47D breast 89.9% | MDA-MB-435 melanoma 104% | SW-620 colon 109% | MCF7 breast 98.2% | HCT-116 colon 14.8% | HCC-2998 colon 107% | KM12 colon 101%
active: BT-549 breast 6.18%

CCn1cc(C(=O)N/N=C/c2ccccc2)c(=O)c2cc(F)c(N3CCNC(C)C3)c(F)c21 (stereo not given)
inactive: T-47D breast 63.6% | BT-549 breast 77.8% | HCT-116 colon 57.6%
active: MDA-MB-435 melanoma -88.1% | SW-620 colon -81.1% | MCF7 breast -84.4% | HCC-2998 colon -82.9% | KM12 colon -89.4%

c1cc(OCCN2CCCC2)ccc1CNc1ccc2nc(CCC3CCCCC3)[nH]c2c1
inactive: BT-549 breast 82.5% | HCT-116 colon 15.3% | HCC-2998 colon 19.7% | KM12 colon 52.5%
active: T-47D breast -11.5% | MDA-MB-435 melanoma -50.7% | SW-620 colon 8.87% | MCF7 breast 3.44%

CC(C)c1ccc2c(c1)CC[C@H]1[C@](C)(C(=O)OCC#CCN3CCCC3)CCC[C@]21C
inactive: T-47D breast 63.4% | BT-549 breast 93.4% | MDA-MB-435 melanoma 82.9% | SW-620 colon 84.6% | MCF7 breast 73.9% | HCT-116 colon 48.5% | HCC-2998 colon 86.9% | KM12 colon 81.4%

c1ccc(-c2c(-c3ccccc3)[n+](Cc3ccc4ccccc4c3)cn2Cc2ccc3ccccc3c2)cc1
active: T-47D breast -74.3% | BT-549 breast -82% | MDA-MB-435 melanoma -91.3% | SW-620 colon -79.8% | MCF7 breast -83.8% | HCT-116 colon -87.5% | HCC-2998 colon -93.3% | KM12 colon -80.2%

CNC(=O)c1cc(Oc2ccc3c(c2)sc2nc(-c4ccc(Cl)c(C(F)(F)F)c4)cn23)ccn1
inactive: T-47D breast 25.7% | BT-549 breast 45.9% | MDA-MB-435 melanoma 65.8% | SW-620 colon 68.6% | MCF7 breast 36.8% | HCT-116 colon 41% | HCC-2998 colon 80.5% | KM12 colon 82.6%

CCOC(=O)CC1CSC(N/N=C/c2ccc(F)c(Br)c2)=N1 (stereo not given)
inactive: T-47D breast 93.7% | BT-549 breast 110% | MDA-MB-435 melanoma 108% | SW-620 colon 102% | MCF7 breast 96.1% | HCT-116 colon 88.5% | HCC-2998 colon 105% | KM12 colon 93.2%

COc1ccc(OC)c(Nc2nnc(-c3cc(OC)c(OC)c(OC)c3)o2)c1
inactive: T-47D breast 82.2% | BT-549 breast 88.8% | MDA-MB-435 melanoma 102% | SW-620 colon 108% | MCF7 breast 105% | HCT-116 colon 103% | HCC-2998 colon 103% | KM12 colon 94.6%

CC1(C)CC[C@]23CC[C@]4(C)[C@H](CC[C@@H]5[C@@]6(C)CCNCC(C)(C)[C@@H]6CC[C@]54C)[C@H]2[C@H]1OC3
inactive: T-47D breast 77.8% | BT-549 breast 94.2% | MDA-MB-435 melanoma 86.5% | SW-620 colon 49.9% | MCF7 breast 91.5% | HCT-116 colon 55% | HCC-2998 colon 28.6% | KM12 colon 81.4%

NS(=O)(=O)c1ccc(C(=O)NN2C(=O)c3ccccc3C2=O)cc1
inactive: T-47D breast 98.4% | BT-549 breast 109% | MDA-MB-435 melanoma 103% | SW-620 colon 104% | MCF7 breast 96.1% | HCT-116 colon 110% | HCC-2998 colon 108% | KM12 colon 102%

Cc1ccc(C2CC(c3cccc(Nc4ccncc4)c3)=Nc3c(N)nc(N)nc3N2)cc1 (stereo not given)
inactive: T-47D breast 89% | BT-549 breast 114% | MDA-MB-435 melanoma 21.7% | SW-620 colon 30.4% | MCF7 breast 37.7% | HCT-116 colon 22.3% | HCC-2998 colon 62.4% | KM12 colon 51.7%

C=CC(CC(c1ccccc1)(c1ccccc1)c1ccccc1)N(CC)CC (stereo not given)
inactive: T-47D breast 59.3% | BT-549 breast 64.4% | MDA-MB-435 melanoma 79.2% | SW-620 colon 55.4% | MCF7 breast 73% | HCT-116 colon 43.9% | HCC-2998 colon 69% | KM12 colon 58.8%

c1csc(-c2cn3nc(-c4c[nH]c5ccccc45)sc3n2)c1
inactive: T-47D breast 23.9% | BT-549 breast 38% | SW-620 colon 22.5% | MCF7 breast 13% | HCT-116 colon 14.7% | HCC-2998 colon 52.4% | KM12 colon 23.8%
active: MDA-MB-435 melanoma -38.4%

[N-]=[N+]=NCC1OC(n2cnc3c(NC(=O)Nc4ccccc4)ncnc32)C2OC(=O)CC12 (stereo not given)
inactive: T-47D breast 103% | BT-549 breast 104% | MDA-MB-435 melanoma 109% | SW-620 colon 105% | MCF7 breast 92.3% | HCT-116 colon 101% | HCC-2998 colon 107% | KM12 colon 106%

NCCCNc1nc2ccccc2c2c(=O)c3cc(Cl)ccc3sc12
inactive: BT-549 breast 83%
active: T-47D breast -6.77% | MDA-MB-435 melanoma -71.1% | SW-620 colon -90.6% | MCF7 breast -75.4% | HCT-116 colon -92.5% | HCC-2998 colon -75.6% | KM12 colon -67.4%

C#CCOc1ccc2nc(CCl)c(Cl)c(Nc3cccc(C(F)(F)F)c3)c2c1
inactive: T-47D breast 65.9% | BT-549 breast 60.6% | MDA-MB-435 melanoma 84.1% | SW-620 colon 66.4% | MCF7 breast 40.7% | HCT-116 colon 64% | HCC-2998 colon 98.3% | KM12 colon 93.6%
